The whole screen tested about 110,000 compounds, of which about 230 (0.21%) showed an effect of 50% or more. Shown is part of a subset that was picked to be rich in strong results.
The compounds below were run against DPAP1 (Plasmodium falciparum, UniProt Q8IIJ9) (assay: primary screen, percent inhibition; read by cleavage of a fluorogenic dipeptide substrate; higher = more effect of the substance).
Design: species or system P. falciparum D10 trophozoite lysates; single well
Procedure: HTS was performed in black 384-well plates. The first and last two columns of each plate contained our negative (DMSO) and positive (10 μM JCP410) controls, and the 20 central columns the test compounds at 10 μM. Compounds were first diluted 50-fold into assay buffer (50 mM sodium acetate, 5 mM MgCl2, 10 mM β-mercaptoethanol, and 0.1% CHAPS, pH 5.5) from a 10 mM DMSO stock plates. One microliter of this 200 μM intermediate stock plate was dispensed into the assay plate. […] After 30 min, the reaction was quenched with 20 μL of 0.5 M acetic acid, and the fluorescent intensity measured at 523 nm (λex = 492 nm) using an Analyst HT multimode plate reader (Molecular Devices).
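Also: 30 min substrate incubation versus DMSO and 10 µM JCP410 controls.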

DPAP1, sequence (Q8IIJ9 whole entry, looked up): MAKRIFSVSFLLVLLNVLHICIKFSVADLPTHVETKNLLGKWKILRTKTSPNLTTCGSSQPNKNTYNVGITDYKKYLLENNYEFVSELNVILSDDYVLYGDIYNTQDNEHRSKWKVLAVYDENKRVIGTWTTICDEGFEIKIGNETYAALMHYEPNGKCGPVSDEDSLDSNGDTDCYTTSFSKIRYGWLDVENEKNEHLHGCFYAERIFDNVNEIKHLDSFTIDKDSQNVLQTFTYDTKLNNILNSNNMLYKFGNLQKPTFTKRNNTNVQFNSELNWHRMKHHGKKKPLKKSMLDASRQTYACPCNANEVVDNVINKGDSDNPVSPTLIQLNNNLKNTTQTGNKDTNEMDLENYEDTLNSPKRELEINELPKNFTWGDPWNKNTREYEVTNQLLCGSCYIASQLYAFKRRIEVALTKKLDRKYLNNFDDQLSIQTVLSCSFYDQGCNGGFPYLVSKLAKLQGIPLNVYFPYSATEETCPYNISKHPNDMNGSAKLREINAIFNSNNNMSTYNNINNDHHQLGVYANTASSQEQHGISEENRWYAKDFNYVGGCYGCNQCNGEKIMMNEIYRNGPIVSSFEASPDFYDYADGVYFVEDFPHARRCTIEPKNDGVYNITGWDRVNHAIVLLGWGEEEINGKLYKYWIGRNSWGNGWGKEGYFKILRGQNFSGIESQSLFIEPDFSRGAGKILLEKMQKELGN

SMILES | % Inhibition @ 10 uM
O=S(=O)(NC1CCc2ccccc21)c1ccc(-n2cnnn2)cc1 (centres unmarked) | -1.07%
Cc1cc(N(C)C)c(=O)n(-c2ccccc2)n1 | 5.74%
COc1cccc(CN2CCN(Cc3ccc(OC)c(OC)c3OC)CC2)c1 | -6.74%
O=S(=O)(c1ccccc1)N1CCN(c2ccccc2)CC1 | 5.09%
Cc1cc(C)c2c(=O)n(CC(=O)NCCc3ccc(Cl)cc3)sc2n1 | 15.6%
CC1(C)Cc2c(c(N3CCOCC3)nc3sc(C(=O)N4CCCCC4)c(N)c23)CO1 | 3.93%
O=C(O)C1Nc2c(cccc2C(F)(F)F)C2C=CCC12 (centres unmarked) | 0.345%
CCOc1ccc(C(=O)Nc2ccc(-c3nc4ncccc4o3)cc2)cc1Cl | -4.82%
Cc1ccc(-c2nc3cnn(-c4ccccc4)c(O)c-3n2)cc1 | 2%
Cc1cccc(CCNC(=O)c2cc3c(s2)-c2ccccc2OC3)c1 | -4.85%
Cc1ccc(C)c(-n2c(CNC(=O)c3cccc(F)c3)nnc2SCC(=O)Nc2nccs2)c1 | 73.7%
CCOC(=O)c1c(NC(=O)C23CC4CC(CC(C4)C2)C3)sc2c1CCCC2 | -1.36%
Cc1ccc(S(=O)(=O)N2CCCN(S(=O)(=O)c3ccc(C)c(C)c3)CC2)cc1C | 22.6%
Cc1cc(C(F)(F)F)c(C#N)c(S)n1 | 82.2%
Cc1nn2c3ccccc3nc2c2ccccc12 | 5.3%
COc1ccc(-c2coc3cc(OC)ccc3c2=O)c(O)c1 | 62.1%
C=CCOc1ccc(C(=O)C2=C(O)C(=O)N(c3ccccn3)C2c2ccc(F)cc2)cc1 (centres unmarked) | 2.86%
Cc1nc(SCC(N)=O)c(C#N)c(C)c1C | -0.239%
C=C(C)COc1ccc2cc(-c3nc4ccccc4s3)c(=O)oc2c1 | 6.22%
CCOC(=O)/C=C(\C)N1N=C2c3ccc(OC)cc3CCC2C1c1ccc(OC)cc1 (centres unmarked) | 60.6%
COc1ccc(S(=O)(=O)N2CCSC2c2ccc(C)cc2)cc1 (centres unmarked) | -3.45%
Cc1cc(C(F)(F)F)c(C#N)c(SCc2ccccc2)n1 | 2.23%

SMILES | % Inhibition @ 10 uM
CCOc1ccc(CCNC(=O)c2noc3c2COc2ccccc2-3)cc1OCC | 80.8%
CCc1c(C)sc(NC(=O)Cc2ccc(OC)c(OC)c2)c1C(N)=O | 16.2%
COc1ccc2nc3sc(C(=O)NCCCN4CC(C)CC(C)C4)cc3cc2c1 (centres unmarked) | -2.44%
CCCCCn1c(Br)nc2c1c(=O)[nH]c(=O)n2C | 4.41%
O=C1NC(=O)c2c1cc1c3c2C2C=CCC2CN3CC2CC=CC12 (centres unmarked) | 64.9%
CCCCCCc1cc2cc(C(=O)O)c(=O)oc2cc1O | 4.08%
Cc1cccc(NC(=O)COc2ccc(C)cc2C)c1 | -2.32%
CCOc1cc(C2c3c(-c4ccccc4O)n[nH]c3C(=O)N2Cc2ccco2)ccc1O (centres unmarked) | 52.6%
COCCNC(=O)c1noc2c1COc1ccc(C)cc1-2 | -3.77%
Cc1nc2ccccc2c2oc(C(=O)NCc3ccc(F)cc3)cc12 | 1.62%
CC1CCc2c(sc(NC(=O)C(C)Oc3cccc(Cl)c3)c2C(N)=O)C1 (centres unmarked) | 2.45%
COc1ccc(CNC(=O)c2noc3c2COc2ccc(C)cc2-3)cc1 | -3.17%
COc1ccc2c(CNCc3ccccc3C)c(C(=O)O)n(Cc3ccc(F)cc3)c2c1 | -4.16%
COc1ccc(C2CC(=O)N3CN(Cc4ccccc4)CSC3=C2C#N)c(OC)c1 (centres unmarked) | 32.1%
N=C(Cc1cccc2ccccc12)NOC(=O)c1cccs1 | 3.66%
NC(=O)c1c(NC(=O)C2CC2)sc2c1CCCCCC2 | 5.39%
CC(=O)Nc1sc2c(c1C(N)=O)CCCCCC2 | 2.65%
CCOC(=O)c1c(C)nc(C)c(C(=O)OCC)c1-c1ccc(OC)cc1 | -1.96%
Cc1ccc2oc(=O)c3cc(C(=O)N4CCC(C)CC4)sc3c2c1 | 0.809%
COC(=O)c1sc2nc(-c3ccccc3)cc(-c3ccc(OC)cc3)c2c1N | 2.79%
CC(=O)c1ccc(NC(=O)C(C)Oc2ccccc2C)cc1 (centres unmarked) | -5.92%
CCn1c(C(=O)N2CCC(C(=O)NCCOC)CC2)cc2sccc21 | 4.95%

SMILES | % Inhibition @ 10 uM
C(=C\c1ccccc1)/CN1CCN(CCc2ccccc2)CC1 | 1.74%
O=C(CC1(O)C(=O)Nc2ccc(Br)cc21)c1ccc2ccccc2c1 (centres unmarked) | 4.03%
CC12c3ccccc3C(c3ccccc31)C1C(=O)N(c3ccc(Cl)cc3)C(=O)C12 (centres unmarked) | -1.59%
O=C(NCC1CCCO1)C1CCCN(S(=O)(=O)N2CCC3(CC2)OCCO3)C1 (centres unmarked) | -1.67%
OCCN(Cc1ccccc1)CC1CC=CCC1 (centres unmarked) | 1.38%
COc1cc(-c2cc(NC(=O)c3noc4c3COc3ccccc3-4)on2)cc(OC)c1OC | 4.86%
CCOC(=O)CSc1nc(N)c(C#N)c(CC)c1C#N | 20.6%
O=C(NCc1ccccc1Br)C1CCCN(c2nnc(N3CCCC3=O)s2)C1 (centres unmarked) | -4.68%
O=C(/C=C/c1ccco1)c1ccc(F)cc1 | 14.1%
Cc1sc(NC(=O)COc2ccc(Cl)cc2Cl)c(C#N)c1C | 1.25%
CCc1c(C#N)c(SC)nc(C)c1C(=O)Nc1ccccc1 | 1.43%
Cc1nc2scc(C)n2c(=O)c1S(=O)(=O)NC1CCN(Cc2ccccc2)CC1 | -3.32%
COCCNC(=O)CCN1C(=O)c2ccccc2Sc2ncccc21 | -2.97%
OC(COc1cccc2ccccc12)CN1CCN(CC(O)COc2cccc3ccccc23)CC1 (centres unmarked) | 51.4%
Cc1cc(C)c2oc(C(=O)Nc3nnc(CC(C)C)s3)cc(=O)c2c1 | 3.51%
CCCNS(=O)(=O)c1cc(-c2cc(C)no2)ccc1OC | -8.89%
Cc1ccc(NC(=O)C(Cc2ccc([N+](=O)[O-])cc2)N2C(=O)c3ccccc3C2=O)cc1[N+](=O)[O-] (centres unmarked) | -2.47%
COc1ccc(C(=O)CCN(C)C)cc1 | 3.82%
CCC1(C)Cc2c(sc3nc(S)nc(N)c23)CO1 (centres unmarked) | 62.9%
N#Cc1c(C(F)(F)F)cc(-c2cccs2)nc1SCC(=O)O | 9.42%
COc1ccc(Br)cc1C1CC(=O)N2CN(Cc3ccccc3)CSC2=C1C#N (centres unmarked) | 60.8%
O=C(CSC1CC(=O)N(c2cccc(Cl)c2)C1=O)Nc1ccc(F)cc1 (centres unmarked) | 2.13%

SMILES | % Inhibition @ 10 uM
CCOc1ccc(C2CC(=O)N3CN(CCO)CSC3=C2C#N)cc1 (centres unmarked) | 61.2%
CCOC(=O)c1sc(-c2ccccc2)nc1O | 66.9%
Cc1cc(C)c(C)c(C2C(C#N)=C(N)SC(N)=C2C#N)c1C | 4.22%
COc1ccc(/C=C(\C#N)C(N)=S)cc1 | -2.51%
O=c1oc2c3c(c(Cl)cc2c2c1CCCC2)OCN(Cc1ccco1)C3 | 4.13%
CCCC1CCc2c(sc(NC(=O)C3CCCO3)c2C(N)=O)C1 (centres unmarked) | 1.57%
COc1ccc(C2=NN3C(C2)c2cc(Cl)ccc2OC3(C)C)cc1 (centres unmarked) | 50.9%
COc1ccc(C2=N/C(=C\c3cccs3)C(=O)O2)cc1 | 11.6%
CCCCCCSc1nnc2c(n1)[nH]c1ccccc12 | -2.35%
CC(C)Cc1c(C#N)c(N)nc(SCC(=O)c2ccc(-c3ccccc3)cc2)c1C#N | 16.2%
CCC1(C)Cc2c(sc3nc(SC)nc(O)c23)CO1 (centres unmarked) | 8.9%
Sc1nnc2c(n1)[nH]c1ccccc12 | 38%
COc1cc(CN(C(=S)NCC(=O)NC2CCCC2)C2CCCC2)cc(OC)c1OC | 1.27%
N#Cc1cnn(-c2cc(Oc3ccccc3)nc(-c3ccccc3)n2)c1N | -0.941%
CCOC(=O)C1=C(CN2CCC3(CC2)OCCO3)NC(=O)NC1c1cccc(OC)c1OC (centres unmarked) | 93%
COc1ccc2c(c1)CCC1C2=NN(/C(C)=C/C(C)=O)C1c1ccc([N+](=O)[O-])cc1 (centres unmarked) | 4.54%
O=C(c1cnn2c(C(F)F)cc(-c3ccccc3)nc12)N1CCN(c2ccccn2)CC1 | 5.65%
O=C1/C(=C/c2ccc3nccnc3c2)CN(Cc2ccccc2)C/C1=C\c1ccc2nccnc2c1 | 6.89%
Cc1ccccc1C1CC(=O)N2CN(Cc3ccccc3)CSC2=C1C#N (centres unmarked) | 31.2%
O=C1N=C(N2CCN(C3=NC(=O)/C(=C\c4cccc(O)c4)S3)CC2)S/C1=C\c1cccc(O)c1 | 6%
COCc1c(C#N)c(S)nc(C)c1[N+](=O)[O-] | 30.8%
CCCCCCc1cc2cc(C#N)c(=O)oc2cc1O | 67.5%

SMILES | % Inhibition @ 10 uM
COc1cccc(C2CC(=O)N3CN(Cc4ccco4)CSC3=C2C#N)c1OC (centres unmarked) | 18.7%
CCc1nn(-c2cc(Oc3ccc(C)cc3)ncn2)c(N)c1C(N)=O | 60.5%
CCSc1cc(C)nc2ncnn12 | 7.56%
Cc1ccc(-c2nn3c(CC#N)nnc3c3ccccc23)cc1 | 6.38%
CCOC(=O)C1=C(c2ccccc2)Nc2ncnn2C1c1cccc(O)c1 (centres unmarked) | 3.8%
Nc1c(C(=O)Nc2nccs2)sc2nc(-c3cccs3)cc(C(F)(F)F)c12 | 76.8%
COc1cc(C2CC(=O)N3CN(C4CCCCC4)CSC3=C2C#N)ccc1O (centres unmarked) | -1.28%
COc1ccc(OC)c(-n2cc(-c3ccccc3)nc2SC)c1 | 4.49%
CCCCc1nc(N)c(C#N)c(-c2ccccc2)c1CCC | 97.8%
COc1ccc(C2CC(=O)N3CN(CCCc4ccccc4)CSC3=C2C#N)cc1OC (centres unmarked) | 30.5%
COc1ccccc1NC(=O)C1=C(C)N=C2CCCC(O)=C2C1c1ccc(OC)c(OC)c1 (centres unmarked) | 2.51%
CCCCC(=O)Nc1c(-c2ccccc2)nc2ccccn12 | -3.19%
O=C1/C(=C\c2ccccn2)CN(Cc2ccccc2)C/C1=C\c1ccccn1 | 55.7%
COc1cccc(-c2[nH]c3c(C#N)cnn3c2NCCC(C)C)c1 | 76.4%
CCOC(=O)C1=CN(C)C=C(C(=O)OCC)C1c1ccc(C(C)C)cc1 | -1.48%
Cc1cc2ccccc2n1-c1ccc(C(=O)N2CCCCCC2)s1 | 3.12%
N#CC1=C2SCN(C3CCCC3)CN2C(=O)CC1c1ccc(Cl)cc1 (centres unmarked) | 55.3%
COc1ccc(NC(=O)C2=C(C)NC(=O)NC2c2ccc(Br)cc2)cc1 (centres unmarked) | 57.9%
Cc1cc(-c2ccc(N)cc2)nc2ccc3ccccc3c12 | 52.7%

From article PMC6919601, “Identification of Plasmodium dipeptidyl aminopeptidase allosteric inhibitors by high throughput screening” (PLoS ONE, 2019)
